These results are taken from article PMC3218832.

Holding throughout (test): protein binding microarray; high values mean tight binding
Conditions in all cases: dsDNA, one strand shown

Test [1] has as its target RELARELA (p65 homodimer) (Homo sapiens, UniProt Q04206 1-307).
The target of test [2] is p50p50 homodimer (Homo sapiens, UniProt P19838 7-356).
In test [3] the target is T1, p52p52 homodimer (Homo sapiens, UniProt Q00653 4-332).
T1 sequence: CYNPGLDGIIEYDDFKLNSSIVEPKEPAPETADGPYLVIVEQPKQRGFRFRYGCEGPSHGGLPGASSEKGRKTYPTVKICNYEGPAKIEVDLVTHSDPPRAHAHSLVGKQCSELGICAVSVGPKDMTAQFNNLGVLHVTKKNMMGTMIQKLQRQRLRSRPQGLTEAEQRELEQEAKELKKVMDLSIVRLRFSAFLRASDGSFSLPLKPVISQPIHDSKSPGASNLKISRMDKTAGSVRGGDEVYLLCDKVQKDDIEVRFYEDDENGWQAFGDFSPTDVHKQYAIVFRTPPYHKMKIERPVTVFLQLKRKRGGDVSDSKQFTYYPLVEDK

Test [4] concerns the target RELA (p65) subunit of heterodimer;p50 subunit (Homo sapiens;Homo sapiens, UniProt Q04206;P19838 1-307;7-356).
Test [5] has as its target RELA (p65) subunit of heterodimer;p52 subunit (Homo sapiens;Homo sapiens, UniProt Q04206;Q00653 1-307;4-332).
Test [6] has as its target RELB subunit;p50 subunit (Homo sapiens;Homo sapiens, UniProt Q01201;P19838 120-401;7-356).
Test [7] addresses T2, RELB subunit;p52 subunit (Homo sapiens;Homo sapiens, UniProt Q01201;Q00653 120-401;4-332).
T2 sequence 1: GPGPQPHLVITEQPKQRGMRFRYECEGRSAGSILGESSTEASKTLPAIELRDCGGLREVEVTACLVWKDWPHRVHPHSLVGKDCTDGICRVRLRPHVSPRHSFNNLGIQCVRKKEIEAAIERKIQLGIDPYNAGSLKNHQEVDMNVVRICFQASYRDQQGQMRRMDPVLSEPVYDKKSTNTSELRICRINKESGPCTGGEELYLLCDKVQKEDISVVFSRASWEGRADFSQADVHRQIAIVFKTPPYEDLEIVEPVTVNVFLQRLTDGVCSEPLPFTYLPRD
T2 sequence 2: T1 sequence

For test [8], the target named is C-Rel subunit;p50 subunit (Homo sapiens;Homo sapiens, UniProt Q04864;P19838 1-285;7-356).
For test [9], the target named is T3, C-Rel subunit;p52 subunit (Homo sapiens;Homo sapiens, UniProt Q04864;Q00653 1-285;4-332).
T3 sequence 1: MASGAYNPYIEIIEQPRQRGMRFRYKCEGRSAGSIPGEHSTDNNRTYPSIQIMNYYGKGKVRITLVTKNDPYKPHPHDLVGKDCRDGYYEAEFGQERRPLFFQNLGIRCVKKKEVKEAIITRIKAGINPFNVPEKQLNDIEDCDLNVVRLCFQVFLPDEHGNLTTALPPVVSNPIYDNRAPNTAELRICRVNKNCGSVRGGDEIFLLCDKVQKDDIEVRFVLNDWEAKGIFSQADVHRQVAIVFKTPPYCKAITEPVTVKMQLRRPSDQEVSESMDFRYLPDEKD
T3 sequence 2: T1 sequence

RELA (p65) subunit of heterodimer;p50 subunit, sequence (Q04206 1-307, chain 1 of 2): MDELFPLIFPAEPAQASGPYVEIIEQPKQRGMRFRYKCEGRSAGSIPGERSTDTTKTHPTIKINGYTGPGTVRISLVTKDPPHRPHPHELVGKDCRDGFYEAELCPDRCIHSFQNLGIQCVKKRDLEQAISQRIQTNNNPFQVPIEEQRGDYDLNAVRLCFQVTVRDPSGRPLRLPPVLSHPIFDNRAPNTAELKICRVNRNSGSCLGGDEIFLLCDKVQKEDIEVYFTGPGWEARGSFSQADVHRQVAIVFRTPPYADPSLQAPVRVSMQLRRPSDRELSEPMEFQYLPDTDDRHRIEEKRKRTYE
RELA (p65) subunit of heterodimer;p50 subunit, sequence (P19838 7-356, chain 2 of 2): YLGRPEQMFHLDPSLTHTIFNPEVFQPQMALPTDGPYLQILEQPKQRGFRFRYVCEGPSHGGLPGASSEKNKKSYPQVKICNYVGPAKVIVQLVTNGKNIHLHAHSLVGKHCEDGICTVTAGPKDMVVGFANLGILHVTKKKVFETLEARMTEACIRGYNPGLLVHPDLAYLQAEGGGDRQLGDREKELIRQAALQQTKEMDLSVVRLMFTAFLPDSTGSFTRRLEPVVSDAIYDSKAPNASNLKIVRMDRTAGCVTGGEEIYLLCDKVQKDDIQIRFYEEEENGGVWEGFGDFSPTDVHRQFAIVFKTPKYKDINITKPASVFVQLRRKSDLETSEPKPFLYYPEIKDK
RELARELA (p65 homodimer), sequence (Q04206 1-307): as the sequence (Q04206 1-307, chain 1 of 2) above
p50p50 homodimer, sequence (P19838 7-356): as the sequence (P19838 7-356, chain 2 of 2) above

Turning to GGGAGTGTCCT, the binding signal in test [1] was 0.931 z-score; in [2], -0.152 z-score; in test [3], 0.385 z-score; in [4] it was 0.0362 z-score; in test [5] it was 0.309 z-score; in test [6], -0.212 z-score. Besides, the values for the binding signal in test [7], in test [8] and in test [9] were 0.00999 z-score, -0.0276 z-score and 0.382 z-score, respectively.

For the sequence CAAGAAACCCT, the binding signal is -0.512 z-score in test [1]; -0.321 z-score in [2]; -0.245 z-score in test [3]; -0.525 z-score in [4]; -0.264 z-score in test [5]; -0.492 z-score in test [6]. Also, the binding signal was -0.353 z-score in test [7], -0.467 z-score in test [8] and -0.305 z-score in [9].

Consider GAAGTGCTCCT, for which the binding signal in [1] is -0.661 z-score; in test [2] it was -1.67 z-score; in [3], -0.792 z-score; in test [4], -0.918 z-score; in test [5], -1.01 z-score; in test [6] it was -1.33 z-score. In addition, the binding signal was -1.22 z-score in test [7], -1.67 z-score in test [8] and -1 z-score in test [9].

In the case of GGAAGTTTCCC, the binding signal in [1] is 2.98 z-score; in test [2], 0.874 z-score; in test [3], 1.24 z-score; in [4], 1.47 z-score; in [5], 1.22 z-score; in test [6], 0.959 z-score. The binding signal in test [7] turned out to be 1.03 z-score; in test [8] it was 1.36 z-score; in [9], 1.15 z-score.

With GAAATGCTCCC, the binding signal in test [1] is -0.193 z-score; in test [2] it was -0.556 z-score; in [3], -0.401 z-score; in [4] it was -0.482 z-score; in test [5], -0.537 z-score; in [6] it was -0.542 z-score. Besides, the binding signal in [7] was -0.819 z-score; in test [8] it was -0.726 z-score; in [9], -0.598 z-score.

Take AAATGTATCCT: the binding signal in [1] was -0.258 z-score; in test [2], -1.3 z-score; in test [3] it was -0.661 z-score; in test [4], -0.932 z-score; in test [5] it was -0.782 z-score; in test [6], -0.907 z-score. Also, the binding signal in test [7] is -0.763 z-score; in [8], -1.32 z-score; in [9], -0.746 z-score.

CGGGTATTCCT: the binding signal in test [1] was found to be 1.71 z-score; in [2], 0.73 z-score; in [3] it was 1.4 z-score; in test [4], 0.593 z-score; in test [5], 1.06 z-score; in test [6], 0.353 z-score. Further, the binding signal in [7] was determined as 0.712 z-score; in [8] it was 0.468 z-score; in test [9], 1.22 z-score.

GAAAAATTCCT: the binding signal in test [1] is 1.78 z-score; in test [2], -0.0646 z-score; in test [3], -0.212 z-score; in [4], 0.245 z-score; in test [5], 0.117 z-score; in test [6] it was -0.659 z-score. In addition, the binding signal in test [7] was -0.236 z-score; in test [8], 0.538 z-score; in test [9], 0.319 z-score.

CAGTACCCCCC: the binding signal is -0.045 z-score in [1]; 1.15 z-score in test [2]; 0.733 z-score in test [3]; 0.954 z-score in test [4]; 0.96 z-score in test [5]; 0.927 z-score in [6]. The binding signal in [7] turned out to be 1.16 z-score; in [8], 0.886 z-score; in test [9], 0.823 z-score.

Regarding AGATTACTCCT, the binding signal in [1] was -0.0935 z-score; in test [2], -1.24 z-score; in test [3] it was -0.548 z-score; in test [4], -0.691 z-score; in test [5], -0.875 z-score; in test [6], -1.01 z-score. The binding signal in [7] is -0.843 z-score; in [8], -1.01 z-score; in test [9], -0.848 z-score.

Take GGAGGAGTCCC: the binding signal in test [1] stood at 0.299 z-score; in test [2], 0.853 z-score; in [3], 0.586 z-score; in [4], 0.889 z-score; in [5], 0.831 z-score; in [6] it was 0.725 z-score. The binding signal in test [7] amounted to 0.409 z-score; in test [8], 0.717 z-score; in test [9], 0.541 z-score.

Consider GGGTGGCCCCC, for which the binding signal in test [1] is -0.733 z-score; in test [2], 0.527 z-score; in [3] it was 0.796 z-score; in test [4], 0.639 z-score; in test [5], 0.996 z-score; in test [6], 0.399 z-score. In addition, the binding signal in test [7] worked out at 0.74 z-score; in [8], 0.773 z-score; in [9] it was 0.833 z-score.

Turning to GGAGTCCTCCC, the binding signal in test [1] was -0.114 z-score; in test [2], -0.916 z-score; in [3], -0.266 z-score; in test [4] it was -0.571 z-score; in [5] it was -0.463 z-score; in test [6], -0.55 z-score. Moreover, the figures for the binding signal in test [7], in test [8] and in test [9] were -0.535 z-score, -0.207 z-score and -0.576 z-score, respectively.

With CGGAGCGCCCT, the binding signal in [1] was -0.577 z-score; in [2], -1.84 z-score; in test [3] it was -0.701 z-score; in test [4], -0.94 z-score; in test [5], -0.911 z-score; in test [6], -1.13 z-score. The binding signal is -0.954 z-score in [7], -1.21 z-score in test [8] and -1.01 z-score in [9].

Turning to GAGTGGATCCT, the binding signal in test [1] was -0.466 z-score; in test [2], -1.11 z-score; in test [3], -0.663 z-score; in [4], -0.846 z-score; in test [5] it was -1 z-score; in test [6], -1.04 z-score. For the same sequence, the values for the binding signal in [7], in test [8] and in test [9] were -0.919 z-score, -1.49 z-score and -0.92 z-score, respectively.
